Screening data (PubChem)
VACV Venus inh = qHTS for Stage-Specific Inhibitors of Vaccinia Orthopoxvirus: Venus Reporter Primary qHTS; 0.46% of 330,000 active; AID 720580, 2013; Potency, µM (titrated, usually from 36.5 µM), without a hit: at the top dose activity change, negative = inhibition, actives largely listed as inhibitors; Vaccinia virus Venus reporter expression, fluorescence; calls by dose curve; tested in A549 cells; further: potency means the concentration at half of the fitted maximal effect; nearly all actives have a fitted effect of over 30% in size
MARV entry inh = qHTS for inhibitors of binding or entry into cells for Marburg Virus. Marburg virus pseudotyped entry inhibition, cell reporter. AID 540276, 2011. Potency, µM (series often up to 37.8 µM), without a hit: top-dose activity change, negative = inhibition, usual class: inhibitors. 1.8% of 300,000 active; calls by dose curve; tested in HEK293 cells; further: potency means the concentration at half of the fitted maximal effect
Vaccinia mCherry = qHTS for Stage-Specific Inhibitors of Vaccinia Orthopoxvirus: mCherry Reporter Primary qHTS. 0.63% of 310,000 active. Potency, µM (top dose mostly 36.5 µM), for the others: at the highest dose activity change, negative = inhibition, actives largely listed as inhibitors. Vaccinia virus mCherry reporter infection, fluorescence; calls by dose curve; tested in A549 cells; further: potency means the concentration at half of the fitted maximal effect; nearly all actives have a fitted effect of over 35% in size
FMDV antiviral = High Throughput Screening for Foot and Mouth Disease Virus Antivirals | FMDV antiviral cell-based qHTS | Potency, µM (doses to about 57.9 µM), for the others: top-dose activity change, negative = inhibition, most hits filed as inhibitors | 1.2% of 410,000 active; calls by dose curve; tested in HEK293T cells; further: read-out not given here; potency means the concentration at half of the fitted maximal effect; nearly all actives have a fitted effect of over 45% in size
HCMV antiviral = qHTS Assay for inhibitors of the human cytomegalovirus (HCMV); 4.5% of 410,000 active; activity change, negative = inhibition, % at 57.5 µM; HFF cells, HCMV-luciferase reporter, 72 h; hits give low values; in the data active means activity change below about -60%; inconclusive means no clear call, values can overlap the other calls; inactive means above about -39%
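HFF cells seeded 16 h at 37C, treated with compounds, infected with luciferase-reporter HCMV at MOI 1 PFU/cell; luciferase read at 72 h post infection, normalized to buffer-only and Salinomycin controls.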
Lassa entry inh = qHTS for Inhibitors of binding or entry into cells for Lassa Virus. Lassa virus pseudotype entry inhibition, cell reporter. Potency, µM (top dose mostly 37.9 µM), for inactives: at the top dose activity change, negative = inhibition, most hits filed as inhibitors. 1.2% of 300,000 active. AID 540256, 2011; calls by dose curve; tested in HEK293 cells; further: potency means the concentration at half of the fitted maximal effect; nearly all actives have a fitted effect of over 50% in size
* hit, by the source's call; i = inactive; ? = inconclusive; . = no result shown; + = active, no number; ! = not confirmed by another sample; [ ] = remark or other dose. The list is not random: actives were taken first. Their share in the collection is about 6.5%. On the % scale 0 is the no-effect control and ±100 the full control effect.

SMILES	VACV Venus inh	MARV entry inh	Vaccinia mCherry	FMDV antiviral	HCMV antiviral	Lassa entry inh
COc1ccc(N(CC(=O)NCc2cccs2)S(=O)(=O)c2cccc(C)c2)cc1	-12.0%	-14.0%	i	17.8%	-30.2	-0.9%
O=[N+]([O-])c1ccc(N(CCO)CCO)c2c1no[n+]2[O-]	84.3%	.	?	?	-99.0*	.
COc1ccc(CN2CCN(S(=O)(=O)c3ccc(NC(C)=O)cc3)CC2)cc1OC	-28.1%	0.2%	-10.7%	.	?	?
CC(C)C[C@H]1CN([C@@H](CC(C)C)CN2CCCC2CN2C(=S)NC[C@@H]2Cc2ccc(O)cc2)C(=S)N1CC1CCCCCC1 (some centres undefined)	?	.	?	?	-69.7*	.
COc1ccc(-c2c(C(=O)c3ccccc3)[nH]c(N)c2C(N)=O)cc1OC	-10.8%	.	-9.6%	4.3%	2.2	.
O=C(CC1C[C@H](C(=O)N2CCOCC2)[C@@]2(CCC3CCCC3)c3[nH]c4ccccc4c3CCN2C1=O)NCc1cccc(C(F)(F)F)c1 (some centres undefined)	10µM*	.	10µM*	-33.7%	-17.1	.
CCOC(=O)C1(Cc2cccc(Cl)c2)CCCN(C(=O)CN2C(=O)CSC2=O)C1 (centres undefined)	.	.	.	14.1%	31.3	.
COc1ccc(CCN=C(N)NS(=O)(=O)c2ccc(F)cc2)cc1OC	-11.2%	?	i	0.0%	7.7	-1.2%
COc1ccccc1CNC(=O)c1cc(S(=O)(=O)N2CCCC2)cn1C	-14.2%	.	i	0.0%	11.5	.
COc1ccc(C(=O)NCC2Cc3cc(F)cc(-c4cncnc4)c3O2)cc1 (centres undefined)	-2.8%	.	i	16.4%	.	.
CC1CN(C(=S)Nc2ccc(F)cc2F)CC(C)O1 (centres undefined)	.	.	.	-1.3%	15.7	.
CC(=O)N1[C@@H]2Cn3c(ccc(-c4ccccc4F)c3=O)[C@H]1[C@@H](C(=O)N1CCOCC1)[C@@H]2CO	.	.	.	.	-19.2	.
CCOC(=O)/C=C/[C@@H](CCc1ccccc1)NC(=O)C(F)(F)F	.	.	.	.	-11.6	.
COc1cc(/C=C2\SC(=S)N(CCC(=O)Nc3ccccc3)C2=O)cc(OC)c1OC	-2.3%	?	-0.2%	-28.7%	-18.0	-11.1%
COc1cc(C(=O)NCC2(N(C)C)CCCCC2)ccc1OCc1ccccc1	-1.9%	?	-10.9%	-13.8%	-16.6	.
CC[C@@]1(c2ccccc2)C(=O)N(C(=O)OC)N1C(=O)OC	-23.6%	.	-0.5%	0.0%	14.7	.
O=C(NCc1ccccc1)c1cc(C2CCCCN2S(=O)(=O)c2ccccc2)on1 (centres undefined)	-8.2%	.	27.5%	1.2%	-18.9	.
COc1ccc2nc3c(cc2c1)c(NC(=O)c1cccs1)nn3CC(C)C	?	?	.	1.5%	-83.5*	-19.3%
Cc1ccccc1-n1c(SCC(=O)c2ccccc2)nnc1-c1ccc(F)cc1	-15.4%	.	-18.1%	26.0%	?	?
C=CCn1c2ccccc2c2nnc(SCCCn3c(=O)[nH]c4ccccc43)nc21	10µM*	?	.	?	50.9	?
CCCN(CCC)C(=O)CSc1nc2n[nH]c(C)c2c(=N)n1-c1ccc(OCC)cc1	?	?	.	-24.6%	.	11.2µM*
O=C(c1ccc2ncsc2c1)N1CCN(c2nc3ccccc3s2)CC1	-20.7%	-3.8%	?	?	-73.8*	?
COc1ccc(CCNC(=O)C(=O)NCC(c2cccs2)S(=O)(=O)c2ccccc2)cc1 (centres undefined)	?	.	?	28.2µM*	-24.4	-3.4%[46.1 µM]
O=C(NCc1ccco1)C1CCN(c2nnc(-n3cccc3)s2)CC1	-4.5%	.	i	-2.5%	-66.5*	.
O=C(Nc1ccc(N=Nc2ccccc2)c(NC(=O)C2CCCO2)c1)C1CCCO1 (centres undefined)	?	?	-11.6%	34.5%	-61.2*	?
SMILES	VACV Venus inh	MARV entry inh	Vaccinia mCherry	FMDV antiviral	HCMV antiviral	Lassa entry inh
CC(OC(=O)c1ccccc1OCC(=O)Nc1ccc(Br)cc1)C(=O)NC1CCCC1 (centres undefined)	-6.6%	.	i	.	.	.
C/C(=N\Nc1nc(N2CCCCCC2)nc(N2CCCCCC2)n1)c1ccccc1	.	.	.	-22.3%	-65.6*	.
CN1CCN(c2ncc3c(n2)CCN(Cc2ccccc2Cl)C3)CC1	-25.7%	.	-14.5%	-3.8%	-9.4	-5.5%[46.1 µM]
CCN(CC)CCN1C(=O)c2cccc3cc(N)cc(c23)C1=O	?	10µM*	?	?	-98.6*	-23.7%
O=C1NC(=O)N(c2ccccc2)C(=O)/C1=C/C=C/c1ccco1	.	.	.	?	-100.2*	.
O=C1c2[nH]nc(-c3ccccc3)c2C(c2ccccc2)N1c1cccc(C(F)(F)F)c1 (centres undefined)	?	.	-18.3%	?	-108.1*	?
Cc1ccc(-c2ccnc(-n3ncc(C(=O)NC[C@@H]4CCCN5CCCC[C@H]45)c3C3CC3)n2)o1	-9.5%	.	i	-10.6%	.	.
COc1cc(/C=C/C(=O)c2ccc(NS(=O)(=O)c3ccc(C)cc3)cc2)cc(OC)c1O	222.4%	?	?	-18.0%	-101.0*	?
O=C(Cc1ccccn1)c1ccccc1	0.8%	.	-3.5%	26.2%	-9.1	.
O=C(CN1Cc2ccccc2OC(c2ccsc2)C1)NCC1OCCc2ccccc21 (centres undefined)	-0.2%	.	0.4%	-0.4%	.	.
Cc1ccc(NC(=O)Cn2ccsc2=N)cc1S(=O)(=O)N(C)C	-6.0%	-23.9%[46.1 µM]	i	15.8%	-36.6	-3.6%[46.1 µM]
COc1ccc(S(=O)(=O)N(C)c2ccc(C(=O)N3CCC(C(N)=O)CC3)cc2)cc1	-0.9%	0.5%	-9.5%	-5.9%	-14.5	0.2%
Cc1cccc2c1-c1sc(C(=O)NCCCN3CCN(c4ccccc4F)CC3)cc1CO2	-23.0%	11.2µM*	-14.4%	?	-108.4*	.
CNC(=S)N/N=C1\C(=O)c2cccc3cccc1c23	-14.1%	-5.1%	i	2.5%	-106.4*	-24.2%
CC(C)(C)N(NC(=O)c1ccccc1)C(=O)c1ccc(C(=O)N(NC(=O)c2ccccc2)C(C)(C)C)cc1	-17.4%	0.7%	?	-23.4%	-60.0*	25.8%
CCCN1C(=O)C[C@H](S(=O)(=O)c2ccccc2)[C@H]1c1ccc(C#N)cc1	.	.	.	.	-19.3	.
COC(=O)c1ccc(NC(=O)C(=O)NCC(c2cccnc2)N2CCN(c3ccccc3)CC2)cc1 (centres undefined)	-17.0%	.	-16.6%	-9.3%	?	-9.0%[46.1 µM]
CC(=O)Nc1cc2oc3ccccc3c2cc1[N+](=O)[O-]	-5.9%	2.6%	-6.4%	40.4%	-83.8*	0.8%
Cc1cc(NC(=O)C(C)SCC(=O)OCC(=O)N(Cc2ccccc2)C(C)(C)C)no1 (centres undefined)	-11.2%	3.7%	-7.8%	-7.0%	-33.8	3.6%
CCc1ccccc1NC(=O)[C@@H](c1ccccc1)N1Cc2ccccc2C1=O	3.7%	?	-4.1%	4.5%	-17.1	-19.6%[46.1 µM]
Cc1cccc(CS(=O)(=O)c2ncc(Cl)c(C(=O)NCc3ccccc3)n2)c1	-17.3%[7.34 µM]	4.47µM*	-18.2%[7.34 µM]	31.6µM*	-92.4*	?
Cc1ccc(N=Nc2ccc3ccccc3c2O)cc1	4.7%	?	-7.7%	7.94µM*	?	4.47µM*
